The source made the active and inactive calls. No stated cut-off is given here; in the data, active means inhibition above about 31%; inactive means the rest.
Assay: MRP1 drug-resistance reversers in H69AR cells – cell-based, doxorubicin co-treatment, pilot screen (AID 601)
Conditions: H69AR cells, CellTiter-Glo, 72 h; compound alone cytotoxicity; at 10 µM

Row | SMILES | viability [%]
1 | CCOc1ccc2nc(SCC(=O)Nc3ncccn3)[nH]c2c1 | 105
2 | O=C(NCc1ccccn1)c1cc(-n2cnnc2)ccc1Cl | 101
3 | OCC(O)CN1CCN(c2ccccc2)CC1 (stereo not given) | 92.9
4 | CCCc1cc(=O)[nH]c(Nc2ccc(OC)c(Cl)c2)n1 | 70.6
5 | O=C(O)c1ccc(CSc2ncn[nH]2)cc1 | 94.4
6 | O=C(NCc1ccc2c(c1)OCO2)C1CCC(CNS(=O)(=O)c2ccccc2)CC1 (stereo not given) | 92.2
7 | NC(CO)C(=O)NNCc1ccc(O)c(O)c1O (stereo not given) | 98.7
8 | CCCCCc1nnc(NC(=O)Cc2cccs2)s1 | 102
9 | O=C(NCCN1CCOCC1)c1ccc(CS(=O)(=O)Cc2ccccc2F)o1 | 108
10 | CC1(C2(O)CC(c3ccccc3)ON2)CCCCC1 (stereo not given) | 84.1
11 | CCOC(=O)N1CCC(n2c(=S)[nH]c3cc(OC)c(OC)cc3c2=O)CC1 | 57.1
12 | O=S(=O)(NCc1cn2ccccc2n1)c1cc(F)ccc1F | 96.6
13 | O=C(CCNNC(=O)c1ccncc1)NCc1ccccc1 | 93.5
14 | CC(OC(=O)c1ccco1)C(=O)NCc1cccs1 (stereo not given) | 97.4
15 | C(=N/n1c2ccccc2c2ccccc21)/c1ccco1 | 86.5
16 | CCCCC[C@H](O)/C=C/C1=C(CCCCCCC(=O)O)C(=O)CC1 | 92.5
17 | CCOC(=O)C1CCN(C(=O)COc2ccc(S(=O)(=O)NC(C)C)cc2Cl)CC1 | 90.4
18 | Nn1c(SCC(=O)NC2CCCCC2)nnc1-c1ccc(Cl)cc1 | 91.6
19 | Cc1nnc(C)c2c(C)n(Cc3ccc4c(c3)OCO4)c(C)c12 | 80.9
20 | CCOC(=O)c1cc(-c2ccccc2)sc1N | 81.3

Row | SMILES | viability [%]
21 | O=C(Nc1nc(-c2cccs2)cs1)c1cccc(S(=O)(=O)N2CCCCC2)c1 | 66.8
22 | c1cc2c(cc1Cn1cnnn1)OCO2 | 105
23 | Cc1cc(C)cc(NC(=O)CN(C)S(=O)(=O)c2cnc[nH]2)c1 | 100
24 | CC(=O)[C@@]1(O)CC[C@H]2[C@@H]3C[C@H](C)C4=CC(=O)C=C[C@]4(C)[C@@]3(F)[C@@H](O)C[C@@]21C | 93.2
25 | O=S(=O)(Nn1cnnc1)c1ccccc1Cl | 89.3
26 | CNC(=O)NCCN1CCCC1=O | 102
27 | CC(=O)c1ccccc1NS(=O)(=O)c1c(C)nn(-c2ccccc2)c1C | 88.3
28 | Cc1onc(-c2c(F)cccc2Cl)c1C(=O)Nc1nc2c(s1)CCCC2 | 77.3
29 | Cc1nc2ccc(S(=O)(=O)NCC(=O)N3CCCCC3)cc2s1 | 87.4
30 | CCN1CCN(C(=O)N[C@@H](C(=O)N[C@@H]2C(=O)N3[C@@H]2SC(C)(C)[C@@H]3C(=O)O)c2ccccc2)C(=O)C1=O | 91.5
31 | COc1ccc2cnn(-c3ccccc3C)c(=O)c2c1OC | 106
32 | Cc1ccc(S(=O)(=O)N2CCN(C(=O)CSc3nc4ccccc4c(=O)[nH]3)CC2)c(C)c1 | 85.1
33 | C=CCN1C(=O)CS/C1=N/c1nccs1 | 98.4
34 | CCCC(=O)Nc1ccc(C(=O)O)cc1NC(=O)CCC | 96.3
35 | CCCC(=O)Nc1cnc(NC(=O)c2cccc(F)c2)cc1C | 88.7
36 | Cc1cc(C)n2nc(SCC(=O)N(C)Cc3ccccc3)nc2n1 | 81.7
37 | CCc1[nH]nc2c1C1(CCN(C(=O)OCc3ccccc3)CC1)C(C#N)=C(N)O2 | 85.2
38 | CCOc1ccc(N2CC(C(=O)NCCc3ccc(OC)c(OC)c3)CC2=O)cc1 (stereo not given) | 94.5
39 | O=C(COC(=O)CCC1CCCC1)Nc1ccc(Cl)cn1 | 98.6
40 | c1ccc(-c2oc3ncnc(NCCN4CCOCC4)c3c2-c2ccccc2)cc1 | 73.3

Assay: yeast transport mutant growth inhibition pilot in 384-well plates, post-Golgi transport modulator project (AID 636)
Conditions: absorbance 615 nm, about 18 h, stronger effect = higher value

Row | SMILES | inhibition
41 | CCOc1ccc2nc(SCC(=O)Nc3ncccn3)[nH]c2c1 | -1.62% (inactive)
42 | O=C(NCc1ccccn1)c1cc(-n2cnnc2)ccc1Cl | -2.73% (inactive)
43 | OCC(O)CN1CCN(c2ccccc2)CC1 (stereo not given) | 1.95% (inactive)
44 | CCCc1cc(=O)[nH]c(Nc2ccc(OC)c(Cl)c2)n1 | -3.51% (inactive)
45 | O=C(O)c1ccc(CSc2ncn[nH]2)cc1 | -6.16% (inactive)
46 | O=C(NCc1ccc2c(c1)OCO2)C1CCC(CNS(=O)(=O)c2ccccc2)CC1 (stereo not given) | 0.52% (inactive)
47 | NC(CO)C(=O)NNCc1ccc(O)c(O)c1O (stereo not given) | -3.51% (inactive)
48 | CCCCCc1nnc(NC(=O)Cc2cccs2)s1 | -6.71% (inactive)
49 | O=C(NCCN1CCOCC1)c1ccc(CS(=O)(=O)Cc2ccccc2F)o1 | -3.84% (inactive)
50 | CC1(C2(O)CC(c3ccccc3)ON2)CCCCC1 (stereo not given) | -4.73% (inactive)
51 | CCOC(=O)N1CCC(n2c(=S)[nH]c3cc(OC)c(OC)cc3c2=O)CC1 | -4.16% (inactive)
52 | O=S(=O)(NCc1cn2ccccc2n1)c1cc(F)ccc1F | -5.68% (inactive)
53 | O=C(CCNNC(=O)c1ccncc1)NCc1ccccc1 | -7.53% (inactive)
54 | CC(OC(=O)c1ccco1)C(=O)NCc1cccs1 (stereo not given) | -4.25% (inactive)
55 | C(=N/n1c2ccccc2c2ccccc21)/c1ccco1 | -5.19% (inactive)
56 | CCCCC[C@H](O)/C=C/C1=C(CCCCCCC(=O)O)C(=O)CC1 | -0.26% (inactive)
57 | CCOC(=O)C1CCN(C(=O)COc2ccc(S(=O)(=O)NC(C)C)cc2Cl)CC1 | 0.66% (inactive)
58 | Nn1c(SCC(=O)NC2CCCCC2)nnc1-c1ccc(Cl)cc1 | -6.16% (inactive)
59 | Cc1nnc(C)c2c(C)n(Cc3ccc4c(c3)OCO4)c(C)c12 | -0.55% (inactive)
60 | CCOC(=O)c1cc(-c2ccccc2)sc1N | -6% (inactive)

Row | SMILES | inhibition
61 | O=C(Nc1nc(-c2cccs2)cs1)c1cccc(S(=O)(=O)N2CCCCC2)c1 | 3.9% (inactive)
62 | c1cc2c(cc1Cn1cnnn1)OCO2 | -1.95% (inactive)
63 | Cc1cc(C)cc(NC(=O)CN(C)S(=O)(=O)c2cnc[nH]2)c1 | -2.13% (inactive)
64 | CC(=O)[C@@]1(O)CC[C@H]2[C@@H]3C[C@H](C)C4=CC(=O)C=C[C@]4(C)[C@@]3(F)[C@@H](O)C[C@@]21C | -0.91% (inactive)
65 | O=S(=O)(Nn1cnnc1)c1ccccc1Cl | 4% (inactive)
66 | CNC(=O)NCCN1CCCC1=O | -5% (inactive)
67 | CC(=O)c1ccccc1NS(=O)(=O)c1c(C)nn(-c2ccccc2)c1C | -3.11% (inactive)
68 | Cc1onc(-c2c(F)cccc2Cl)c1C(=O)Nc1nc2c(s1)CCCC2 | -3.29% (inactive)
69 | Cc1nc2ccc(S(=O)(=O)NCC(=O)N3CCCCC3)cc2s1 | -2.99% (inactive)
70 | CCN1CCN(C(=O)N[C@@H](C(=O)N[C@@H]2C(=O)N3[C@@H]2SC(C)(C)[C@@H]3C(=O)O)c2ccccc2)C(=O)C1=O | -0.39% (inactive)
71 | COc1ccc2cnn(-c3ccccc3C)c(=O)c2c1OC | -3.24% (inactive)
72 | Cc1ccc(S(=O)(=O)N2CCN(C(=O)CSc3nc4ccccc4c(=O)[nH]3)CC2)c(C)c1 | -6.53% (inactive)
73 | C=CCN1C(=O)CS/C1=N/c1nccs1 | -8.9% (inactive)
74 | CCCC(=O)Nc1ccc(C(=O)O)cc1NC(=O)CCC | -3.56% (inactive)
75 | CCCC(=O)Nc1cnc(NC(=O)c2cccc(F)c2)cc1C | 2.47% (inactive)
76 | Cc1cc(C)n2nc(SCC(=O)N(C)Cc3ccccc3)nc2n1 | -6.85% (inactive)
77 | CCc1[nH]nc2c1C1(CCN(C(=O)OCc3ccccc3)CC1)C(C#N)=C(N)O2 | -8.9% (inactive)
78 | CCOc1ccc(N2CC(C(=O)NCCc3ccc(OC)c(OC)c3)CC2=O)cc1 (stereo not given) | -11% (inactive)
79 | O=C(COC(=O)CCC1CCCC1)Nc1ccc(Cl)cn1 | 0% (inactive)
80 | c1ccc(-c2oc3ncnc(NCCN4CCOCC4)c3c2-c2ccccc2)cc1 | -0.52% (inactive)
